Measurements: the supplement of paper PMC3342239
Structures can show the parent of a compound that is named as a salt.

system: Saccharomyces cerevisiae; assay: fraction of cells in G1 phase (DNA content, flow cytometry); higher = more cells with unreplicated DNA (G1 delay); conditions: temperature: 30 C; YPD; JTY2953 pdr5 snq2 (sensitized); drug added to: cultures diluted from stationary phase; 6-7 h
Outline: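 S. cerevisiae in YPD at 30°C was dosed with library drugs, using a final 20 µg/ml for sensitized JTY2953 diluted 1∶200 from overnight and fixed at 6–7 h, or dosing dividing JTY2953 (fixed at 6 h) and BY4741 (fixed at 4.33 h). Ethanol-fixed, SYTOX Green-stained cells were read by flow cytometry (10,000 events). The G1 fraction is taken as the Dean-Jett-Fox G1 peak area divided by the G1 and G2/M areas combined.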

Row | Compound | fraction of cells in G1 phase
1 | CN1CCN2c3ccccc3Cc3ccccc3C2C1 (configuration not stated) [Mianserin hcl] (75.6505 µM) | 0.471
2 | COc1ccc2cc(CCC(C)=O)ccc2c1 [Nabumetone] (87.6065 µM) | 0.535
3 | CN(C)C(=N)NC(=N)N [Metformin] (154.84 µM) | 0.516
4 | CN1CCN(C2=Nc3cc(F)ccc3Cc3ccccc32)CC1 [Fluperlapine] (64.6434 µM) | 0.512
5 | C[C@]12C=CC(=O)C=C1CC[C@H]1[C@@H]3C[C@@H](O)[C@](O)(C(=O)CO)[C@@]3(C)C[C@H](O)[C@@]12F [Triamcinolone] (50.7043 µM) | 0.483
6 | C[C@H]1C[C@H]2[C@@H]3CCC4=CC(=O)C=C[C@]4(C)[C@@]3(F)[C@@H](O)C[C@]2(C)[C@@]1(O)C(=O)CO [Betamethasone] (39.6353 µM) | 0.508
7 | CC(C)C[C@H](NC(=O)[C@@H](COC(C)(C)C)NC(=O)[C@H](Cc1ccc(O)cc1)NC(=O)[C@H](CO)NC(=O)[C@H](Cc1c[nH]c2ccccc12)NC(=O)[C@H](Cc1cnc[nH]1)NC(=O)[C@@H]1CCC(=O)N1)C(=O)N[C@@H](CCCNC(=N)N)C(=O)N1CCC[C@H]1C(=O)NNC(N)=O [Goserelin acetate] (15.755 µM) | 0.485
8 | COc1ccc2[nH]c([S@@+]([O-])Cc3ncc(C)c(OC)c3C)nc2c1 [Esomeprazole potassium] (57.9 µM) | 0.522
9 | COc1ccc2[nH]c([S+]([O-])Cc3ncc(C)c(OC)c3C)nc2c1 (configuration not stated) [Omeprazole] (57.9 µM) | 0.486
10 | Cc1ncc([N+](=O)[O-])n1CCO [Metronidazole] (116.852 µM) | 0.422
11 | CN(C)c1ccc(O)c2c1C[C@H]1C[C@H]3[C@H](N(C)C)C(=O)C(C(N)=O)=C(O)[C@@]3(O)C(=O)C1=C2O [Minocycline HCl] (43.717 µM) | 0.51
12 | C=CCc1ccccc1OCC(O)CNC(C)C (configuration not stated) [Alprenolol HCl] (80.2066 µM) | 0.52
13 | O=C(O)COC(=O)Cc1ccccc1Nc1c(Cl)cccc1Cl [Aceclofenac] (56.4665 µM) | 0.489
14 | COc1ccc2[nH]cc(CCNC(C)=O)c2c1 [Melatonin] (86.1012 µM) | 0.529
15 | O=C(O)c1cn(C2CC2)c2cc(N3CCNCC3)c(F)cc2c1=O [Ciprofloxacin] (60.3592 µM) | 0.461
16 | Cn1cnc([N+](=O)[O-])c1Sc1ncnc2[nH]cnc12 [Azathioprine] (72.1241 µM) | 0.465
17 | O=C(O)CCC(=O)c1ccc(-c2ccccc2)cc1 [Fenbufen] (78.6509 µM) | 0.572
18 | CCCc1nc(C)c2c(=O)nc(-c3cc(S(=O)(=O)N4CCN(CC)CC4)ccc3OCC)[nH]n12 [Vardenafil] (40.9322 µM) | 0.511
19 | Cc1ncc([N+](=O)[O-])n1CC(C)O (configuration not stated) [Secnidazole] (108.001 µM) | 0.48

Row | Compound | fraction of cells in G1 phase
20 | O=C(O)c1ccccc1Nc1cccc(C(F)(F)F)c1 [Flufenamic acid] (71.1145 µM) | 0.582
21 | NC(=O)OCC(COC(N)=O)c1ccccc1 [Felbamate] (83.9631 µM) | 0.505
22 | NC(N)=Nc1nc(CSCC/C(N)=N/S(N)(=O)=O)cs1 [Famotidine] (59.2687 µM) | 0.499
23 | Cc1ccc(C(=O)c2cc(O)c(O)c([N+](=O)[O-])c2)cc1 [Tolcapone] (73.1937 µM) | 0.522
24 | N=C(N)NC(=N)N1CCOCC1 [Moroxydine HCl] (96.3092 µM) | 0.496
25 | Oc1ccc(C2CNCCc3c2cc(O)c(O)c3Cl)cc1 (configuration not stated) [Fenoldopam mesylate] (65.41 µM) | 0.533
26 | CC=CC(=O)N(CC)c1ccccc1C [Crotamiton] (98.3833 µM) | 0.503
27 | CN(CCOc1ccc(CC2SC(=O)NC2=O)cc1)c1ccccn1 (configuration not stated) [Rosiglitazone maleate] (42.2386 µM) | 0.574
28 | CC(C)(Oc1ccc(CCNC(=O)c2ccc(Cl)cc2)cc1)C(=O)O [Bezafibrate] (55.2748 µM) | 0.517
29 | O=C(c1ccc(OCCN2CCCCC2)cc1)c1c(-c2ccc(O)cc2)sc2cc(O)ccc12 [Raloxifene HCl] (42.2301 µM) | 0.508
30 | COc1ccccc1N1CCN(CC(O)COc2cccc3ccccc23)CC1 (configuration not stated) [Naftopidil 2HCl] (50.9551 µM) | 0.564
31 | O=S(=O)(c1cccc2cnccc12)N1CCCNCC1 (54.8998 µM) | 0.529
32 | O=C(N[C@H](CO)[C@H](O)c1ccc([N+](=O)[O-])cc1)C(Cl)Cl [Chloramphenicol] (61.8937 µM) | 0.482
33 | COc1ccc2c3c1O[C@H]1C[C@@H](O)C=C[C@@]31CCN(C)C2 [Galanthamine HBr] (69.5987 µM) | 0.538
34 | C=C(c1ccc(C(=O)O)cc1)c1cc2c(cc1C)C(C)(C)CCC2(C)C [Bexarotene] (57.3905 µM) | 0.546
35 | CC1(C)[C@H](C(=O)O)N2C(=O)C[C@H]2S1(=O)=O [Sulbactam] (85.7469 µM) | 0.477
36 | O=C(O)C(=O)O.[NH-][C@@H]1CCCC[C@H]1[NH-].[Pt+2] [Oxaliplatin] (50.3396 µM) | 0.493
37 | CC[C@H](C)C(=O)O[C@H]1C[C@H](O)C=C2C=C[C@H](C)[C@H](CC[C@@H]3C[C@@H](O)CC(=O)O3)[C@H]21 [Pravastatin lactone] (49.1976 µM) | 0.451
